According to PubChem BioAssay AID1159580 (chemical genetic matrix, 2015):
Screen size: about 5,500 compounds; about 2,000 (36%) were called active. Not shown: some 18% with an inconclusive outcome. Rule as the data show it: active = normalized growth mostly below about 0.91 (no sharp cut-off); inconclusive = no clear call, values can overlap the other calls; inactive = mostly above about 0.92. This is one part of the list.

Experiment: chemical genetic growth profiling, strain panel (AID 1159580);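 also: tested at 20 µM; growth read once vehicle control cultures reached saturation at 30 °C; 1 = growth at the plate median or of vehicle wells; lower values mean less growth of the strain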
Details: S. cerevisiae deletion strains, growth OD

Measured: normalized growth

C[C@]12CCC(=O)C=C1CCc1ccc(O)cc12
inactive: locus YBR021W, strain FUR4, active compounds read low 1.03 | locus YBR229C, strain ROT2, active compounds read low 1 | locus YCL029C, strain bik1, active compounds read low 0.992 | locus YDL035C, strain GPR1, active compounds read low 1.04 | locus YDL074C, strain BRE1, active compounds read low 1.04 | locus YDL101C, strain DUN1, active compounds read low 1.01 | locus YDL134C, strain PPH21, active compounds read low 1 | locus YDL185W, strain tfp1, active compounds read low 0.992 | locus YDL192W, strain arf1, active compounds read low 0.998 | locus YDR101C, strain arx1, active compounds read low 0.984 | locus YDR150W, strain NUM1, active compounds read low 1 | locus YDR162C, strain NBP2, active compounds read low 1.01 | locus YDR318W, strain mcm21, active compounds read low 0.986 | locus YDR388W, active compounds read low 0.991 | locus YDR502C, strain sam2, active compounds read low 0.968 | locus YEL061C, strain CIN8, active compounds read low 1 | locus YER110C, active compounds read low 0.982 | locus YER155C, strain BEM2, active compounds read low 0.996 | locus YER167W, strain BCK2, active compounds read low 1.02 | locus YGL078C, strain dbp3, active compounds read low 0.995 | locus YGL086W, strain mad1, active compounds read low 0.982 | locus YGL248W, strain PDE1, active compounds read low 0.996 | locus YGR078C, strain PAC10, active compounds read low 0.998 | locus YGR135W, strain pre9, active compounds read low 0.973 | locus YGR252W, strain gcn5, active compounds read low 0.961 | locus YHR030C, strain SLT2, active compounds read low 1.01 | locus YHR079C, strain IRE1 (second series), active compounds read low 0.989 | locus YHR094C, strain hxt1, active compounds read low 0.993 | locus YHR129C, strain ARP1, active compounds read low 1 | locus YHR200W, strain rpn10, active compounds read low 0.989 | locus YIL066C, strain RNR3, active compounds read low 1.02 | locus YIL073C, strain SPO22, active compounds read low 1.04 | locus YIL125W, strain kgd1, active compounds read low 0.987 | locus YIR030C, strain dcg1, active compounds read low 1.01 | locus YJL095W, strain BCK1, active compounds read low 1 | locus YJL134W, strain LCB3, active compounds read low 1.01 | locus YJL168C, strain set2, active compounds read low 0.987 | locus YJL187C, strain SWE1 (second series), active compounds read low 1 | locus YJR043C, strain POL32, active compounds read low 1.01 | locus YKL009W, strain mrt4, active compounds read low 1.03 | locus YKL068W, active compounds read low 0.991 | locus YKL085W, strain MDH1 (second series), active compounds read low 0.999 | locus YKL085W, strain MDH1, active compounds read low 0.999 | locus YKL190W, strain CNB1, active compounds read low 1.01 | locus YKR001C, strain vps1, active compounds read low 0.977 | locus YLR039C, strain RIC1, active compounds read low 1.06 | locus YLR058C, strain SHM2, active compounds read low 1.02 | locus YLR102C, strain apc9, active compounds read low 0.994 | locus YLR262C, strain YPT6, active compounds read low 1.07 | locus YLR268W, strain sec22, active compounds read low 0.98 | locus YLR342W, strain FKS1 (second series), active compounds read low 0.997 | locus YLR371W, strain rom2, active compounds read low 0.994 | locus YLR418C, strain cdc73, active compounds read low 0.982 | locus YML016C, strain PPZ1, active compounds read low 1.01 | locus YML032C, strain rad52, active compounds read low 0.982 | locus YML124C, strain tub3, active compounds read low 0.979 | locus YMR078C, strain ctf18, active compounds read low 0.987 | locus YMR223W, strain ubp8, active compounds read low 0.988 | locus YMR307W, strain GAS1, active compounds read low 1.04 | locus YNL067W, strain RPL9B, active compounds read low 0.999 | locus YNL233W, strain BNI4, active compounds read low 0.99 | locus YNL250W, strain rad50, active compounds read low 1.01 | locus YNL271C, strain bni1, active compounds read low 0.982 | locus YNL298W, strain CLA4, active compounds read low 0.987 | locus YNL307C, strain MCK1, active compounds read low 0.983 | locus YNR052C, strain pop2, active compounds read low 0.982 | locus YOL012C, strain htz1 1.09 | locus YOL147C, strain pex11, active compounds read low 0.994 | locus YOR061W, strain CKA2, active compounds read low 1.03 | locus YOR069W, strain VPS5, active compounds read low 1.01 | locus YOR136W, strain idh2, active compounds read low 0.97 | locus YOR144C, strain elg1, active compounds read low 0.985 | locus YOR184W, strain ser1, active compounds read low 1.03 | locus YOR316C, strain cot1, active compounds read low 0.99 | locus YPL241C, strain CIN2, active compounds read low 1 | locus YPR119W, strain clb2, active compounds read low 0.986 | locus YPR141C, strain kar3, active compounds read low 0.994 | locus YPR163C, strain tif3, active compounds read low 0.984 | locus YPR167C, strain met16, active compounds read low 0.987 | strain wtn01, active compounds read low 0.992
